Among the data in PubChem BioAssay are growth inhibition, inhibition and outcome values, retold here.

Unmarked numbers belong to inactive results. For part of these data: Results with a measured potency or affinity are listed apart. The source made the active and inactive calls. Unless noted, the rule behind the calls is not given here.

A short description of test [1]: antimalarial activity against Dd2 strain (AID 2302;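 active = growth inhibition above 50% at the single 2 µM test dose, taken to imply half-maximal potency below 2 µM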;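 note: 0% = DMSO untreated growth and 100% = chloroquine plus artemisinin killed control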). The note with it: P. falciparum Dd2 in RBCs, LDH growth readout, 72 h; at 2 µM; hits give high values.
Test [2] can be described thus: HepG2 cytotoxicity, primary screen, cytotoxicity control for P. falciparum antimalarial project, cell-based, ATP luminescence (AID 2303;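 active = inhibition above 50%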;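 note: 0% = DMSO wells and 100% = digitonin-killed cells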). As to conditions: HepG2 viability, 24-48 h, at 10 µM, hits give high values.
In test [3] the target is L-lactate dehydrogenase (Plasmodium falciparum (isolate CDC / Honduras)) (UniProt Q27743). Put plainly: PfLDH activity inhibition – cell lysate, 3D7 strain, counter-screen for P. falciparum growth inhibition project (AID 2304).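 Note: 0% = vehicle and 100% = reference inhibitor.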 As to conditions: P. falciparum 3D7 crude extract, LDH APAD/NBT absorbance; at 2 µM; hits give high values.
L-lactate dehydrogenase (Plasmodium falciparum (isolate CDC / Honduras)), sequence (Q27743 whole entry, looked up): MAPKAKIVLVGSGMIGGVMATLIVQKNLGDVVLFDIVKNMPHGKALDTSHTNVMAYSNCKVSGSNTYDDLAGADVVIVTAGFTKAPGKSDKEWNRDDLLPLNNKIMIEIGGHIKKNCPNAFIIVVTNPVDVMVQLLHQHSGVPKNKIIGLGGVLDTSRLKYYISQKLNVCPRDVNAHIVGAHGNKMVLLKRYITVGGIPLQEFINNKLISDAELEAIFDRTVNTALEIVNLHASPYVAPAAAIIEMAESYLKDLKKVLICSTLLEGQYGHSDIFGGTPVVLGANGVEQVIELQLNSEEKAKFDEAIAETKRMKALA
Test [4] is described as follows: inhibition of 3D7 malaria parasite growth – strain 3D7 (AID 2306).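 Note: 0% = DMSO wells and 100% = chloroquine plus artemisinin control wells.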 As to conditions: P. falciparum 3D7 erythrocytic growth, LDH absorbance, 72 h; at 2 µM; hits give high values.
In test [5] the target is Calcium-dependent protein kinase 1 (Plasmodium falciparum (isolate 3D7)) (UniProt P62344). In words: PfCDPK1 kinase inhibitors, biochemical, TCAMS library (AID 1159585; cut-off not given, nearly all actives have IC50 up to about 0.98 µM;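 note: inhibitors leave more ATP so luminescence rises with inhibition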). As to conditions: recombinant PfCDPK1, Kinase-Glo ATP depletion luminescence.
Calcium-dependent protein kinase 1 (Plasmodium falciparum (isolate 3D7)), sequence (P62344 whole entry, looked up): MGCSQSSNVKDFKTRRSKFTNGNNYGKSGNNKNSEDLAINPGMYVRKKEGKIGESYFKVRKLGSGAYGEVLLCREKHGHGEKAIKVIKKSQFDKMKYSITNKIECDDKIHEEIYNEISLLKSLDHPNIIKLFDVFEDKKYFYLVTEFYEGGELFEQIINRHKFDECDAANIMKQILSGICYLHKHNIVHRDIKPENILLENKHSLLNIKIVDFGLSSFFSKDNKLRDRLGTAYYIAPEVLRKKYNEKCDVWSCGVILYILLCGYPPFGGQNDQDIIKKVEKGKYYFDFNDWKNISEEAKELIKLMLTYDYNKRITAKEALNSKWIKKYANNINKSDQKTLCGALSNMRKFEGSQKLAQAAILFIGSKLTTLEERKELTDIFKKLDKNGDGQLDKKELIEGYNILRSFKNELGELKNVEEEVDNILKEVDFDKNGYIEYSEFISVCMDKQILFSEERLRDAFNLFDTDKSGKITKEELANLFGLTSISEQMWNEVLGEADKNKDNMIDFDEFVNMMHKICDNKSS
The target in test [6] is Plasmodium falciparum protein kinase 6 (PK6, PF3D7_1337100) (UniProt Q8IDW1). Put plainly: PfPK6 kinase inhibitors, biochemical, TCAMS library (AID 1159586). As to conditions: recombinant PfPK6, Kinase-Glo ATP depletion luminescence.
Plasmodium falciparum protein kinase 6 (PK6, PF3D7_1337100), sequence (Q8IDW1 1-305): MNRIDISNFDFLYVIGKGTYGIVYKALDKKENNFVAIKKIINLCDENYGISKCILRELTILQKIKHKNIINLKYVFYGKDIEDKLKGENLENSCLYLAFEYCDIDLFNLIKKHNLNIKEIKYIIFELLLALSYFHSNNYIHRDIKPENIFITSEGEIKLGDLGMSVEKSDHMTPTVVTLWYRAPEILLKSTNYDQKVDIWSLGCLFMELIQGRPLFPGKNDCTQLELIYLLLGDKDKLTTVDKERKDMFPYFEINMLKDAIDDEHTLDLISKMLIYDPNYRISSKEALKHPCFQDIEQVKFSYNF
The target of test [7] is Protein kinase 7 (PK7), Plasmodium falciparum 3D7 (PF3D7_0213400) (UniProt Q7YTF7). Put plainly: inhibition of Plasmodium PK7 catalytic activity – biochemical, TCAMS antimalarial set, Kinase-Glo luminescence (AID 1159587). As to conditions: recombinant PfPK7, Kinase-Glo ATP depletion luminescence.
Protein kinase 7 (PK7), Plasmodium falciparum 3D7 (PF3D7_0213400), sequence (Q7YTF7 1-343): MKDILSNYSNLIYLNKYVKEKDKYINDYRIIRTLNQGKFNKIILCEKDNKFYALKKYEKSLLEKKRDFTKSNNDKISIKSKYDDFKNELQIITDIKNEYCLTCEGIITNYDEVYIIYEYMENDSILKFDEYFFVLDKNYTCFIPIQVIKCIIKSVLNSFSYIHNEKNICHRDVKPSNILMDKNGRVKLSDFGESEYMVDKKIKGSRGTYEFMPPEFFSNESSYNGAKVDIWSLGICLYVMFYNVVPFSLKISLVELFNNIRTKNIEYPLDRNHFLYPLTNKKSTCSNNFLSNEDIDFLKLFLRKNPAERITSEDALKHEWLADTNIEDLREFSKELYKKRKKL
Test [8] concerns the target Calcium-dependent protein kinase 4 (Plasmodium falciparum (isolate 3D7)) (UniProt Q8IBS5). Put plainly: PfCDPK4 kinase inhibitors, biochemical, TCAMS library (AID 1159588; cut-off not given, nearly all actives have IC50 up to about 0.91 µM). As to conditions: recombinant PfCDPK4, Kinase-Glo ATP depletion luminescence.

Calcium-dependent protein kinase 4 (Plasmodium falciparum (isolate 3D7)), sequence (Q8IBS5 whole entry, looked up): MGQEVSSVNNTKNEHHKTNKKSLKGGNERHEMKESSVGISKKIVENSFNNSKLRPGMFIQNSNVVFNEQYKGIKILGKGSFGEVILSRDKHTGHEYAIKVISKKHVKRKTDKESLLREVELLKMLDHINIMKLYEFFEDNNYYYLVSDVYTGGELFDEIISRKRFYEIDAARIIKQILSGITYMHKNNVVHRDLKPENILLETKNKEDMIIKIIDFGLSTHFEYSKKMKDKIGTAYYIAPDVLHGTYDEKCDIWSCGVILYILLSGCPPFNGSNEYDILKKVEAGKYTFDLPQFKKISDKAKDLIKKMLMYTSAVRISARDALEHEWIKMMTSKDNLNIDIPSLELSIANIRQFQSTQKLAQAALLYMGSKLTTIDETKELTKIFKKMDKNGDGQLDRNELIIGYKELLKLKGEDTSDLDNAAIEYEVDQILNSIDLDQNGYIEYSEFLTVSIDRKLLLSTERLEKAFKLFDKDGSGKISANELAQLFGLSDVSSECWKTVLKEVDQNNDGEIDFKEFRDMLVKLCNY

In the case of `O=C1COc2ccccc2N1C/C=C(\CN1CCC(c2ccccc2)CC1)c1cc(Cl)cc(Cl)c1`, the growth inhibition is 72% (active) in test [1] and 91% (active) in test [4]. For the same molecule, the inhibition in test [2] is 14%; in test [3], -4%. Further, the outcome in test [5], in test [6], in test [7] and in test [8] was inactive.
As for `CNCc1ccc(CN(C)c2nc(N)c3cc(OC)c(OC)cc3n2)cc1`, the growth inhibition was 3% in test [1] and 96% (active) in test [4]. In addition, the inhibition was 12% in test [2] and 5% in test [3]. For the same molecule, the result in test [5], in test [6], in test [7] and in test [8] was inactive.
In the case of `O=c1cc(NCCCNCc2ccc(C(F)(F)F)s2)[nH]c2ccccc12`, the growth inhibition was 68% (active) in test [1] and 99% (active) in test [4]. Further, the figures for the inhibition in test [2] and in test [3] were -11% and 2%, respectively. The outcome in test [5], in test [6], in test [7] and in test [8] was inactive.
